# Data: PubChem BioAssay
# “And” between values parts separate entries of the source, which are not always exact repeats. Equal entries are not always repeated. The source made the active and inactive calls. Rule as the data show it, unless noted: active = inhibition above about 80%; inactive = the rest.
# What was measured:
# [1] = growth inhibition of CRL1545 osteosarcoma cells, cell-based, cisplatin and BGB IC20 combos (AID 1671464); conditions: stronger effect = higher value;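 also: cells exposed to compound for 96 hours before readout; 0% = vehicle DMSO and 100% = high DMSO killing control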
# F380Y = assay: modulators of BK channel variants, profiling panel, selectivity assay, cell-based, U2OS BacMam, thallium flux, beta subunits (AID 1259406;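 active = thallium flux through the channel raised or lowered by more than 3 SD from vehicle-only wells, actives on both sides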;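 also: initial slope of Thallos dye fluorescence rise after thallium is added; log ratio against the mean of 0.3% DMSO vehicle wells on the same plate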); conditions: at 30 µM
# F380Y/beta1 = assay: as above; conditions: at 30 µM
# [2] = UWB1.289 ovarian carcinoma cell growth inhibition, synergistic combos for chromothripsis tumors, BGB or cisplatin combos (AID 1671456); conditions: UWB1.289 ovarian carcinoma cells, stronger effect = higher value;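 also: cells exposed to compound for four days; 0% = vehicle DMSO and 100% = killing by high DMSO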
# [3] = LFS_MB_2R medulloblastoma cell growth inhibition, synergistic combos for chromothripsis tumors, cisplatin combos (AID 1671457); conditions: LFS_MB_2R medulloblastoma cells, stronger effect = higher value;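 also: cells exposed to compound for four days before readout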
# [4] = MDA-MB-436 breast carcinoma cell growth inhibition, synergistic combos for chromothripsis tumors, BGB or cisplatin combos (AID 1671458; call rule not given here;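 also: cells exposed for 96 hours; 0% = vehicle DMSO and 100% = killing by high DMSO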); conditions: MDA-MB-436 breast carcinoma growth inhibition, drug combinations, stronger effect = higher value
# [5] = UWB1.289_BRCA1 ovarian cancer growth, cell-based, BGB or cisplatin combinations (AID 1671459); conditions: UWB1.289 BRCA1 ovarian carcinoma, drug combinations, stronger effect = higher value
# [6] = human astrocyte viability loss, single and combined drugs, cytotoxicity control for chromothriptic childhood tumor combination screen, cell-based, BGB or cisplatin IC20 combos (AID 1671460); conditions: Human astrocytes, drug combinations, stronger effect = higher value;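 also: cells exposed to compounds for 96 hours before viability readout; 0% = vehicle and 100% = killing control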
# [7] = growth inhibition of BT084 medulloblastoma cells, cell-based, ICGC_MB145, cisplatin and BGB IC40 combos (AID 1671461); conditions: drug combinations, stronger effect = higher value;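 also: cells exposed to drugs for 96 hours; 0% = vehicle DMSO and 100% = high DMSO full killing control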
# [8] = growth inhibition of RCMB18 medulloblastoma cells, cell-based, cisplatin and BGB IC40 combos (AID 1671462); conditions: stronger effect = higher value;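 also: cells exposed to compound for four days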
# [9] = measured here: inhibition with BGB combination, at 0.05 µM
# [10] = measured here: inhibition with cisplatin combination, at 0.05 µM
# [11] = measured here: combination with cisplatin, at 0.5 µM
# [12] = measured here: combination with cisplatin, at 5 µM
# [13] = measured here: BGB combination, at 0.5 µM
# [14] = measured here: BGB combination, at 5 µM
# [15] = measured here: cisplatin combination, at 0.5 µM
# [16] = measured here: cisplatin combination, at 5 µM
# [17] = BGB combination, concentration series, at 5 µM
# [18] = cisplatin combination, concentration series, at 5 µM
# [19] = measured here: combo with BGB IC20, at 0.5 µM
# [20] = measured here: combo with cisplatin IC20, at 0.5 µM
# [21] = cisplatin combination, at 0.5 µM
# [22] = measured here: BGB IC40 combination 0.05 uM, at 0.05 µM
# [23] = measured here: BGB IC40 combination, at 0.05 µM
# [24] = measured here: with BGB IC20 combination, at 0.5 µM
# [25] = measured here: with cisplatin IC20 combination, at 0.5 µM
compound,measurement,setting,value
O=c1oc2c(O)c(O)cc3c(=O)oc4c(O)c(O)cc1c4c23,inhibition,"[1]; single agent, at 0.05 µM",-16%
same,inhibition,"[1]; single agent, at 5 µM",12.2%
COCc1c(C(C)C)nc(C(C)C)c(/C=C/[C@@H](O)C[C@@H](O)CC(=O)O)c1-c1ccc(F)cc1,log fold change Tl+ flux,F380Y,0.216 (active)
same,log fold change Tl+ flux,F380Y/beta1,0.473 (active)
CC(Cc1ccccc1)(NC(=O)CN)c1ccccc1 (stereo not drawn),log fold change Tl+ flux,F380Y,0.0343 (inactive)
same,log fold change Tl+ flux,F380Y/beta1,0.0342 (inactive)
O=c1c(O)c(-c2ccc(O)c(O)c2)oc2cc(O)cc(O)c12,inhibition,[2]; at 0.5 µM,-3.55% (inactive)
same,inhibition,[2]; [9],-4.11%
same,inhibition,[2]; [10],-12.6%
same,inhibition,[3]; at 0.5 µM,0.78% (inactive)
same,inhibition,[3]; [11],12%
same,inhibition,[3]; [12],15.1%
same,inhibition,[4]; at 0.5 µM,0.09% (inactive)
same,inhibition,[4]; [13],-0.722%
same,inhibition,[4]; [14],15.2%
same,inhibition,[4]; [15],-5.24%
same,inhibition,[4]; [16],12.3%
same,inhibition,[5]; [17],2.88%
same,inhibition,[5]; at 0.5 µM,-10.1% (inactive)
same,inhibition,[5]; [18],11.4%
same,inhibition,[6]; at 0.5 µM,-9.12% (inactive)
same,inhibition,[6]; [19],-6.54%
same,inhibition,[6]; [20],-19%
same,inhibition,[7]; at 0.5 µM,11.1% (inactive)
same,inhibition,[7]; [21],-4.44%
same,inhibition,"[7]; cisplatin combination, at 5 µM",-18.7%
same,inhibition,[7]; [22],37.6%
same,inhibition,"[7]; single agent, at 5 µM",-1.38%
same,inhibition,[8]; at 0.5 µM,8.96% (inactive)
same,inhibition,"[8]; cisplatin combo, at 5 µM",-16.5%
same,inhibition,[8]; [23],7.33%
same,inhibition,[8]; [11],6.44%
same,inhibition,"[8]; single agent, at 5 µM",2.31%
same,inhibition,[1]; at 0.5 µM,-39.9% (inactive)
same,inhibition,[1]; [24],-11.9%
same,inhibition,[1]; [25],-53.9%
same,inhibition,"[1]; single agent, at 0.05 µM",57.4%
same,inhibition,"[1]; single agent, at 5 µM",8.34%
Cc1oncc1C(=O)Nc1ccc(C(F)(F)F)cc1,inhibition,[2]; at 0.5 µM,4.13% (inactive)
same,inhibition,[2]; [9],-13.1%
same,inhibition,[2]; [10],-27.7%
same,inhibition,[3]; at 0.5 µM,-14.8% (inactive)
same,inhibition,[3]; [11],-17.8%
same,inhibition,[3]; [12],30.1%
same,inhibition,[4]; at 0.5 µM,3.93% (inactive)
same,inhibition,[4]; [13],12.3%
same,inhibition,[4]; [14],48.9%
same,inhibition,[4]; [15],-7.42%
same,inhibition,[4]; [16],42.4%
same,inhibition,[5]; [17],74.1%
same,inhibition,[5]; at 0.5 µM,6.99% (inactive)
same,inhibition,[5]; [18],66.1%
same,inhibition,[6]; at 0.5 µM,23.1% (inactive)
same,inhibition,[6]; [19],15.1%
same,inhibition,[6]; [20],28.3%
same,inhibition,[7]; at 0.5 µM,5.65% (inactive)
same,inhibition,[7]; [21],-5.97%
same,inhibition,"[7]; cisplatin combination, at 5 µM",60.5%
same,inhibition,[7]; [22],32%
same,inhibition,"[7]; single agent, at 5 µM",51.2%
same,inhibition,[8]; at 0.5 µM,-7.24% (inactive)
same,inhibition,"[8]; cisplatin combo, at 5 µM",23.6%
same,inhibition,[8]; [23],-20.4%
same,inhibition,[8]; [11],-2.75%
same,inhibition,"[8]; single agent, at 5 µM",34.1%
same,inhibition,[1]; at 0.5 µM,-17.2% (inactive)
same,inhibition,[1]; [24],-12.4%
same,inhibition,[1]; [25],-21.5%
same,inhibition,"[1]; single agent, at 0.05 µM",-28.9%
same,inhibition,"[1]; single agent, at 5 µM",28.1%
Nc1[nH]c(=O)ncc1F,inhibition,[2]; at 0.5 µM,-7.68% (inactive)
same,inhibition,[2]; [9],-29.7%
same,inhibition,[2]; [10],-21.7%
same,inhibition,[3]; at 0.5 µM,-27.6% (inactive)
same,inhibition,[3]; [11],-24.1%
same,inhibition,[3]; [12],-29.1%
same,inhibition,[4]; at 0.5 µM,-31.1% (inactive)
same,inhibition,[4]; [13],-21.4%
same,inhibition,[4]; [14],-20.1%
same,inhibition,[4]; [15],-54.4%
same,inhibition,[4]; [16],-28.4%
same,inhibition,[5]; [17],-10.1%
same,inhibition,[5]; at 0.5 µM,-22% (inactive)
same,inhibition,[5]; [18],-7.2%
same,inhibition,[6]; at 0.5 µM,-16.9% (inactive)
same,inhibition,[6]; [19],-11.3%
same,inhibition,[6]; [20],-15.3%
same,inhibition,[7]; at 0.5 µM,-18.1% (inactive)
same,inhibition,[7]; [21],-7.67%
same,inhibition,"[7]; cisplatin combination, at 5 µM",-29%
same,inhibition,[7]; [22],-18.5%
same,inhibition,"[7]; single agent, at 5 µM",-35%
same,inhibition,[8]; at 0.5 µM,-4.87% (inactive)
same,inhibition,"[8]; cisplatin combo, at 5 µM",12.7%
same,inhibition,[8]; [23],-1.76%
same,inhibition,[8]; [11],22.6%
same,inhibition,"[8]; single agent, at 5 µM",67.5%
same,inhibition,[1]; at 0.5 µM,-33% (inactive)
same,inhibition,[1]; [24],-8.11%
same,inhibition,[1]; [25],-45.4%
same,inhibition,"[1]; single agent, at 0.05 µM",-16.8%
same,inhibition,"[1]; single agent, at 5 µM",-1.42%
same,log fold change Tl+ flux,F380Y,0.0331 (inactive)
same,log fold change Tl+ flux,F380Y/beta1,0.0164 (inactive)
O=C(NCCN1CCOCC1)c1ccc(Cl)cc1,log fold change Tl+ flux,F380Y,-0.0393 (inactive)
same,log fold change Tl+ flux,F380Y/beta1,-0.0206 (inactive)
O=c1c(-c2ccc(O)cc2)coc2cc(O)cc(O)c12,inhibition,[2]; at 0.5 µM,-11.2% (inactive) and 6.51% (inactive)
same,inhibition,[2]; [9],-19.6% and -14.9%
same,inhibition,[2]; [10],-41.2% and -9.05%
same,inhibition,[3]; at 0.5 µM,-21.6% (inactive) and -9.3% (inactive)
same,inhibition,[3]; [11],-19.9% and -5.5%
same,inhibition,[3]; [12],2.54% and -37.8%
same,inhibition,[4]; at 0.5 µM,-10.3% (inactive) and -13.9% (inactive)
same,inhibition,[4]; [13],-9.11% and -11.4%
same,inhibition,[4]; [14],-2.8% and 13.3%
same,inhibition,[4]; [15],-11% and -29.3%
same,inhibition,[4]; [16],-8.45% and 5.18%
same,inhibition,[5]; [17],16.4% and 33.4%
same,inhibition,[5]; at 0.5 µM,-10.6% (inactive) and 4.64% (inactive)
same,inhibition,[5]; [18],5.85% and 47.6%
same,inhibition,[6]; at 0.5 µM,-1.4% (inactive) and 12.1% (inactive)
same,inhibition,[6]; [19],14% and 8.3%
same,inhibition,[6]; [20],-16.8% and 13.7%
same,inhibition,[7]; at 0.5 µM,-13.6% (inactive) and -23.4% (inactive)
same,inhibition,[7]; [21],-26.2% and 3.79%
same,inhibition,"[7]; cisplatin combination, at 5 µM",1.19% and 21.5%
same,inhibition,[7]; [22],-40.6% and -5.57%
same,inhibition,"[7]; single agent, at 5 µM",-5.08% and 6.68%
same,inhibition,[8]; at 0.5 µM,0.59% (inactive) and -8.25% (inactive)
same,inhibition,"[8]; cisplatin combo, at 5 µM",-43.5% and 11.5%
same,inhibition,[8]; [23],-4.72% and -2.4%
same,inhibition,[8]; [11],13.5% and -9.76%
same,inhibition,"[8]; single agent, at 5 µM",-12.8% and -12.2%
same,inhibition,[1]; at 0.5 µM,-44.2% (inactive) and 5.21% (inactive)
same,inhibition,[1]; [24],-31% and 18.3%
same,inhibition,[1]; [25],-53.3% and -3.63%
same,inhibition,"[1]; single agent, at 0.05 µM",-62.4% and -21.3%
same,inhibition,"[1]; single agent, at 5 µM",-46.3% and 9.19%
